The panel holds about 79,000 compounds, 15% with a hit somewhere; the sample as a whole holds those more often. Activity calls are given as the source filed them. No stated cut-off is given here; in the data, active means growth inhibition above about 70%; inactive means the rest.
Key:
[1] = NCI Yeast Anticancer Drug Screen. Data for the rad52 strain (AID 147);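 further: 0% = growth of vehicle-treated control cultures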; settings: S. cerevisiae rad52 mutant growth inhibition, active compounds read high
Procedure, shortened: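 Vehicle-treated cultures served as the reference for growth inhibition of compound-exposed yeast bearing a DNA repair mutation.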

[2] = NCI Yeast Anticancer Drug Screen. Data for the wt1 strain (AID 149);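 further: 0% = growth of vehicle-treated wt1 cultures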; settings: S. cerevisiae wt1 strain (SPY 50644) growth inhibition, active compounds read high
Procedure, shortened: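 Yeast wt1 strain exposed to compounds; growth inhibition measured relative to vehicle-treated controls.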

[3] = NCI Yeast Anticancer Drug Screen. Data for the rad50EPP+ strain (AID 151);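 further: 0% = growth of vehicle-treated control cultures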; settings: S. cerevisiae rad50 mutant strain, active compounds read high
Procedure, shortened: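 In this screen, rad50EPP+ yeast were exposed to compounds. Growth inhibition was scored against vehicle-treated controls.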

[4] = NCI Yeast Anticancer Drug Screen. Data for the mgt1 strain (AID 153); settings: S. cerevisiae mgt1 mutant growth inhibition, active compounds read high
Procedure, shortened: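 mgt1 strain exposed; growth vs vehicle control recorded as inhibition.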

[5] = NCI Yeast Anticancer Drug Screen. Data for the rad50 strain (AID 155);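 further: 0% = growth of vehicle-only cultures of the same strain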; settings: S. cerevisiae rad50 strain growth inhibition, active compounds read high
Procedure, shortened: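 Yeast carrying a defined DNA repair defect were exposed to test compounds, and growth was compared with vehicle-treated controls to give percent inhibition.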

[6] = NCI Yeast Anticancer Drug Screen. Data for the mec2-1 strain (AID 157); settings: S. cerevisiae mec2-1 strain, active compounds read high
Procedure, shortened: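 Vehicle-treated cultures served as reference for growth inhibition of compound-exposed mec2-1 yeast.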

[7] = NCI Yeast Anticancer Drug Screen. Data for the rad14 strain (AID 159);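 further: 0% = growth of vehicle-treated control cultures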; settings: S. cerevisiae rad14 strain growth inhibition, active compounds read high
Procedure, shortened: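 Yeast cells carrying a defined DNA-repair defect were exposed to compounds, and growth inhibition was calculated relative to vehicle-treated control cultures.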

[8] = NCI Yeast Anticancer Drug Screen. Data for the CLN2oe strain (AID 163);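 further: 0% = growth of vehicle-only control cultures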; settings: S. cerevisiae CLN2oe strain, active compounds read high
Procedure, shortened: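 Inhibition relative to vehicle-treated yeast is reported. Cells: strain with genetic alteration in cell-cycle control, grown with compound.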

[9] = NCI Yeast Anticancer Drug Screen. Data for the cln2 rad14 strain (AID 165);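 further: 0% = growth equal to vehicle treated cultures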; settings: S. cerevisiae cln2 rad14 strain, active compounds read high
Procedure, shortened: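 Each compound was tested on cln2 rad14 yeast. Inhibition of growth was calculated against vehicle-exposed controls.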

[10] = NCI Yeast Anticancer Drug Screen. Data for the bub3 strain (AID 167); settings: S. cerevisiae bub3 mutant strain, active compounds read high
Procedure, shortened: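 Compounds were applied to a genetically altered yeast strain carrying a cell-cycle control defect. Growth inhibition was scored against vehicle-treated controls.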

[11] = NCI Yeast Anticancer Drug Screen. Data for the wt2 strain (AID 169);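 further: 0% = growth of vehicle-treated yeast cultures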; settings: S. cerevisiae wt2 strain growth inhibition, active compounds read high
Procedure, shortened: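 Inhibition of yeast growth was determined after compound treatment, normalised to controls receiving only vehicle.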

[12] = NCI Yeast Anticancer Drug Screen. Data for the mlh1 strain (AID 171);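 further: 0% = growth of vehicle-treated control cultures of the same strain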; settings: S. cerevisiae mlh1 strain growth inhibition, active compounds read high
Procedure, shortened: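 Vehicle-normalised growth inhibition of a repair- or checkpoint-altered yeast strain following compound treatment.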

[13] = NCI Yeast Anticancer Drug Screen. Data for the sgs1 strain (AID 173);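 further: 0% = growth of vehicle-only control cultures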; settings: S. cerevisiae sgs1 mutant, active compounds read high
Procedure, shortened: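 Screen format: yeast with repair or checkpoint alterations, compound exposure, growth read relative to vehicle.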

[14] = NCI Yeast Anticancer Drug Screen. Data for the mlh1 rad18 strain (AID 175); settings: S. cerevisiae mlh1 rad18 strain growth inhibition, active compounds read high
Procedure, shortened: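 Vehicle-treated cultures served as the reference for growth inhibition in a yeast strain carrying DNA damage repair alterations exposed to each compound.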

[15] = NCI Yeast Anticancer Drug Screen. Data for the rad18 strain (AID 177); settings: S. cerevisiae rad18 mutant growth inhibition, active compounds read high
Procedure, shortened: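 Test articles were incubated with altered yeast defective in DNA damage repair. Results are given as inhibition of growth versus vehicle.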

[16] = NCI Yeast Anticancer Drug Screen. Data for the sgs1 mgt1 strain (AID 161);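 further: 0% = growth of cultures given vehicle only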; settings: S. cerevisiae sgs1 mgt1 strain, active compounds read high
Procedure, shortened: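 Test agents were incubated with a DNA-repair-mutant yeast strain. Growth was then read and compared against vehicle-treated controls.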

[17] = at 5.0 µM (retest, dose inferred, filed as 0.5)
[18] = at 50.0 µM (retest, dose inferred, filed as 5.0)

Measured: growth inhibition

CCOC(=O)c1cc(-c2ccc(Cl)cc2)c([N+](=O)[O-])n1C
active: [1]; at 33.0 µM 90% | [1]; at 100.0 µM 96% | [2]; at 100.0 µM 96% | [3]; at 33.0 µM 78% | [3]; at 100.0 µM 93% | [4]; at 33.0 µM 84% | [4]; at 100.0 µM 96% | [5]; at 33.0 µM 89% | [5]; [18] 97% | [5]; at 50.0 µM 88.4% | [5]; at 100.0 µM 95% | [6]; at 33.0 µM 96% | [6]; [18] 96% | [6]; at 50.0 µM 90.3% | [6]; at 100.0 µM 96% | [7]; at 33.0 µM 76% | [7]; at 100.0 µM 95% | [8]; at 100.0 µM 96% | [9]; [18] 95% | [9]; at 50.0 µM 89% | [10]; at 33.0 µM 74% | [10]; [18] 97% | [10]; at 50.0 µM 85.3% | [10]; at 100.0 µM 95% | [11]; at 33.0 µM 70% | [11]; at 100.0 µM 97% | [12]; at 33.0 µM 94% | [12]; at 100.0 µM 96% | [13]; at 33.0 µM 97% | [13]; at 100.0 µM 98% | [14]; [18] 97% | [14]; at 50.0 µM 87.9% | [15]; at 11.0 µM 71% | [15]; at 33.0 µM 95% | [15]; at 100.0 µM 96%
inactive: [1]; at 1.2 µM 12% | [1]; at 3.7 µM 24% | [1]; at 11.0 µM 41% | [2]; at 1.2 µM 1% | [2]; at 3.7 µM 3% | [2]; at 11.0 µM 13% | [2]; at 33.0 µM 68% | [3]; at 1.2 µM 16% | [3]; at 3.7 µM 23% | [3]; at 11.0 µM 48% | [4]; at 1.2 µM -10% | [4]; at 3.7 µM -2% | [4]; at 11.0 µM 1% | [5]; at 1.2 µM 9% | [5]; at 3.7 µM 26% | [5]; [17] -12% | [5]; at 11.0 µM 34% | [6]; at 1.2 µM 15% | [6]; at 3.7 µM 23% | [6]; [17] -8% | [6]; at 11.0 µM 23% | [7]; at 1.2 µM -8% | [7]; at 3.7 µM -4% | [7]; at 11.0 µM 11% | [8]; at 1.2 µM 10% | [8]; at 3.7 µM -3% | [8]; at 11.0 µM 7% | [8]; at 33.0 µM 60% | [9]; [17] 15% | [10]; at 1.2 µM -6% | [10]; at 3.7 µM -29% | [10]; [17] -22% | [10]; at 11.0 µM -9% | [11]; at 1.2 µM 6% | [11]; at 3.7 µM 13% | [11]; at 11.0 µM 13% | [12]; at 1.2 µM 28% | [12]; at 3.7 µM 36% | [12]; at 11.0 µM 56% | [13]; at 1.2 µM 27% | [13]; at 3.7 µM 29% | [13]; at 11.0 µM 58% | [14]; [17] 45% | [15]; at 1.2 µM 3% | [15]; at 3.7 µM 37%

O=C1OC(CCl)CN1/N=C/c1ccc([N+](=O)[O-])o1 (stereo not given)
active: [1]; at 100.0 µM 88% | [3]; at 100.0 µM 73% | [5]; [18] 78% | [5]; at 100.0 µM 80% | [6]; [18] 76% | [7]; at 100.0 µM 71% | [16]; [18] 89% | [16]; at 50.0 µM 71.9% | [10]; [18] 70% | [11]; at 100.0 µM 90% | [13]; at 33.0 µM 83% | [13]; at 100.0 µM 95% | [14]; [18] 92% | [14]; at 50.0 µM 87.9%
inactive: [1]; at 1.2 µM -36% | [1]; at 3.7 µM -11% | [1]; at 11.0 µM 19% | [1]; at 33.0 µM 54% | [2]; at 1.2 µM -2% | [2]; at 3.7 µM 2% | [2]; at 11.0 µM 14% | [2]; at 33.0 µM 21% | [2]; at 100.0 µM 54% | [3]; at 1.2 µM -3% | [3]; at 3.7 µM -17% | [3]; at 11.0 µM 14% | [3]; at 33.0 µM 47% | [4]; at 1.2 µM -3% | [4]; at 3.7 µM -8% | [4]; at 11.0 µM -3% | [4]; at 33.0 µM 1% | [4]; at 100.0 µM 25% | [5]; at 1.2 µM -10% | [5]; at 3.7 µM -8% | [5]; [17] 19% | [5]; at 11.0 µM 3% | [5]; at 33.0 µM 45% | [5]; at 50.0 µM 21.7% | [6]; at 1.2 µM -4% | [6]; at 3.7 µM -3% | [6]; [17] 9% | [6]; at 11.0 µM 0% | [6]; at 33.0 µM 7% | [6]; at 50.0 µM 44.2% | [6]; at 100.0 µM 19% | [7]; at 1.2 µM -7% | [7]; at 3.7 µM 0% | [7]; at 11.0 µM 14% | [7]; at 33.0 µM 38% | [16]; [17] 35% | [8]; at 1.2 µM -7% | [8]; at 3.7 µM -8% | [8]; at 11.0 µM -6% | [8]; at 33.0 µM -7% | [8]; at 100.0 µM -2% | [10]; at 1.2 µM -8% | [10]; at 3.7 µM -4% | [10]; [17] 1% | [10]; at 11.0 µM -5% | [10]; at 33.0 µM 2% | [10]; at 50.0 µM 10% | [10]; at 100.0 µM 16% | [11]; at 1.2 µM 2% | [11]; at 3.7 µM 2% | [11]; at 11.0 µM 20% | [11]; at 33.0 µM 54% | [12]; at 1.2 µM -9% | [12]; at 3.7 µM -4% | [12]; at 11.0 µM -1% | [12]; at 33.0 µM 14% | [12]; at 100.0 µM 69% | [13]; at 1.2 µM -6% | [13]; at 3.7 µM 9% | [13]; at 11.0 µM 49% | [14]; [17] 66%

— PubChem BioAssay (NCI)
